Measurements taken from the supplement of paper PMC3334620.
In all, about 33,000 sequences were measured (“E-score (-0.5 to 0.5)”: median about -0.0034, highest 2% from about 0.25 on). Only a selection was taken, and the highest values are over-represented in it overall.

target: T1, Yap3 (UniProt P38749); assay: PBM E-score (8-mer binding enrichment) (E-score (-0.5 to 0.5)); higher = stronger / more preferred TF binding; conditions: protein concentration: 100 nM; construct: GST-full length
T1 sequence: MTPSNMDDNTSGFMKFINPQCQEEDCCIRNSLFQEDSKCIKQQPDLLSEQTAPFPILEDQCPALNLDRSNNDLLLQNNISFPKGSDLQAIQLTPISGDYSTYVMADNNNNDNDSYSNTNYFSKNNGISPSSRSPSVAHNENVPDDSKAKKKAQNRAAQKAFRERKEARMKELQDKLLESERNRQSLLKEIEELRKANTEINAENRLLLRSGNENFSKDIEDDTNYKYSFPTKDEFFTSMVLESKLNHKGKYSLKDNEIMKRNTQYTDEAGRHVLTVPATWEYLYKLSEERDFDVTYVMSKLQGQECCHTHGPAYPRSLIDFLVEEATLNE
Procedure: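 Universal 'all 10-mer' protein binding microarrays (Agilent AMADID 015681) probed with GST-tagged S. cerevisiae TFs (full-length or DBD) made by in vitro transcription/translation (PURExpress), about 100-200 nM. Bound TF was detected with fluorescent anti-GST. Each ungapped 8-mer (which stands for itself and its reverse complement) is scored by the PBM enrichment score (E-score), a modified Wilcoxon-Mann-Whitney statistic from -0.5 to +0.5, computed with the Universal PBM Analysis Suite. Scale: above 0.35 generally sequence-specific binding.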

Sequence	PBM E-score
ATACTTCA	0.0363
CGTCTGAA	-0.104
GCCTAACC	-0.151
GCATAACA	0.157
ATATACAA	0.322
ACTAATTG	0.167
AACAATAT	0.329
ATAGAAAA	0.217
AACAAGGG	-0.0929
ACGGAAAC	-0.079
ACTATTAG	0.136
CATGATTA	0.28
AAATATTG	0.269
GCACTATA	0.0864
GGTGCGGA	-0.0917
ATAATTAC	0.333
AGTGGTTA	0.142
ATAAAACG	0.206
CCGCGCTA	0.137
ACACATAA	0.299
AGAGAATA	0.208
TTACCTAA	0.281
TAAATTTA	0.26
TCTATTAA	0.188
AGGATGAA	0.0231
CATTTCCC	0.293

Sequence	PBM E-score
ACGCACGT	-0.206
CCTTTATA	0.0052
ATATACAC	0.171
ACCTTCAG	-0.0617
ACCGCAAA	0.109
TATTAAAA	0.217
CCTCTGGA	-0.136
GTACGTTA	0.256
CTACTAGC	0.097
ATACCTAA	0.273
CGTGACAG	-0.154
ACTAACAG	0.315
AACTAATG	0.23
CCGCTAGG	-0.128
CTAATGGA	-0.0109
ACATTCTG	-0.0885
AATAAATG	0.216
AGGCTAGG	-0.199
CAACATAG	0.144
TAAGACAA	0.187
ACAGACAC	-0.0498
GATAATAA	0.113
TATGGCCA	0.0682
CATATATA	0.227
AATAAAAG	0.0973
TATATACA	0.226

Sequence	PBM E-score
ATAAACAC	0.1
GTTACAAA	0.225
AAGTACGG	-0.0366
AAATACAA	0.197
AAGGATTC	-0.129
CACAAATA	0.152
AAAATGAC	0.13
CTCCGTGA	-0.0971
GGGTAAAC	0.0445
ACGTAGTG	0.0166
TCTAATCA	0.185
CATGATAA	0.255
ACTATATA	0.328
CACGGCCG	-0.0612
ATGACAAC	0.189
CGAATATC	0.154
AACCATAA	0.15
ACAACTGC	0.0481
ATTAAAAC	0.236
AATTATAA	0.224
TCCATGGA	0.142
CCTTAGCC	-0.0133
GTTATAAC	0.162
AGATGGAA	-0.0109
GAAACGAA	0.255
AATATTAT	0.333

Sequence	PBM E-score
TCGGGCCA	-0.132
CTACCTAA	0.126
CTGCACTC	0.0431
CGGAGCTA	-0.142
AAAGATGA	0.144
CTAATCTA	0.00845
CCGTGAAG	-0.167
GTAAATTA	0.223
TCTGCTAA	0.0116
CATTCAAC	-0.065
ACGGAAAT	0.323
GAATGGAA	0.131
TACGAAAA	0.144
ACCACCAC	-0.00648
TGTACCAA	0.0503
AGATTTGG	-0.12
ACATGATA	0.263
AGCGCTTA	0.0641
GATAGACA	0.0506
GATTATTA	0.198
ATTTGTAA	0.373
GTAATTGA	0.115
ATTAACTC	0.193
TGCAATAA	0.272
GCTATTAC	0.137
CTATATTA	0.325

Sequence	PBM E-score
CTCCAACA	0.141
ACTTTACC	0.149
GTTAGTTA	0.169
AACAATTC	0.106
AATATGTG	0.273
CTGTGATA	-0.106
CATTAGTA	0.289
ATTATCGA	0.132
GGTCGCGA	0.0906
AGAAAGAA	0.0357
ATTTAGCC	0.0798
AGGATTGA	0.129
GGTAATAC	0.208
TACTAAAA	0.255
ATCAGTAG	0.0393
ATGACTAC	0.0437
GAGGCCAC	-0.223
CCGCCAGC	-0.196
GCGAATCA	0.173
CTTGAGCA	-0.119
AATAATTC	0.263
CCAACATA	0.305
GCCTGCCC	-0.297
ATTACAAA	0.37
CGCACATA	-0.0836
CCGCCTAA	-0.155

Sequence	PBM E-score
GTCTTCGA	-0.122
CCACTTAA	-0.071
ATTTGATC	-0.0998
ATACAAAA	0.284
AGAATTTC	-0.00706
ATAATCAG	0.126
GGGTAGAC	-0.216
ATTACACC	0.215
ATAATTTA	0.303
GCGCACCA	-0.0312
ATTTTAAC	0.149
CCTTAAAG	0.06
CTCTTTGC	0.00066
GTATCTGA	0.133
AGACCATA	0.156
GTCATCCA	0.0539
AATCCCCA	-0.0814
GAGTAATA	0.273
AAGTATAA	0.249
TAATTATA	0.285
GATTTCCC	0.124
AATAATTA	0.316
AGCAAGAT	0.14
AACGGAAA	0.171
AGCGTCGA	0.124
GTTCACAA	0.043

Sequence	PBM E-score
ATGAAAAG	0.122
GGCTTATA	-0.00779
CCAGGGAA	-0.188
GATGATTA	0.0319
ATAATTGA	0.308
TCGGTTAA	0.168
GTGTATGA	0.0534
CATTTCAA	0.265
ATAATTCA	0.282
TATGCAGA	0.0525
CTTAGGTC	-0.0924
AGATCCTA	0.0833
ACATCCTC	-0.0125
AATATATC	0.157
CGTTTTAA	0.126
ACGGTTGC	-0.0961
GTGTATTA	0.338
CGAGCATC	0.00988
GCGGTCGA	0.0757
ATAATCTA	0.229
